Assay results published in the supplement of paper PMC6555819.

What follows are sequences tested on VDR:RXRa (NR concentration 270 nM, RXRa partner concentration 90 nM) (assay: PBM binding z-score (relative to random genomic background probes); higher = stronger binding; sequences stand for … in GC…GCGATTGACAGCGTAGAATGAAGG).
Method: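 Protein-binding microarray (Agilent 4x180K custom design, double-stranded 60-nt probes: 5' GC cap, 34-nt variable region, 24-nt constant primer region; full probe sequence given). Purified or IVT nuclear receptor:RXRα heterodimers (3:1 NR:RXRα, mostly 270:90 nM) or homodimers were incubated for 1 h in PBS with 2% milk and no ligand, then detected with Alexa488 antibodies. Fluorescence from o1-orientation probes (~5 replicates averaged) was converted to z-scores against 500 random hg19 background probes. Variable regions are seed direct-repeat (DR0–DR5) sites, all their single-nucleotide variants and half-site ablations.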

In order of rising PBM binding z-score:
1. CAGCCTAGGTCTGGGCCAGTATAGGAGGAACGTT  -0.828
2. GCTCGGAGGACAAGGTCTGAGCTTTGTCCGTAGA  -0.681
3. AATACAGGCTCACTAGGCCAGAGTAGGTACGAAT  -0.46
4. GTACCAAGGTGAATAGGACGTTGATGAGTAGGCG  -0.357
5. GGAGACAGGTGAAACGCAGGTAACTCAGGGTGGC  -0.319
6. CCTTACGGGCCACTCCAGGTTATAGCATCGGAGT  -0.25
7. GCGACTGGGGCAAAGCAAGTTACCATAAGGTTGG  -0.206
8. GCGACTGGGGCAAAGCAGGTTACGATAAGGTTGG  0.0646
9. GCATATAGGTAATACTAGGTGAAAGTCCGATTGT  0.212
10. CCTCGGAGGACAACAGCAGGTCAGAGCTGCCAGA  0.333
11. ACTAGCATGCCAAGTTTGGGTCACTCAAACAAAG  0.531
12. TCATATCGGTAAAGGTGAAAGTCGAACGATATGA  0.691
13. GCTGCTAGGTCAGGTTGGTCAGATAACGGGTACG  0.794
14. ATCCCTAGGTAAAGATAGTTCAGTGAATGCAAAT  0.829
15. TCATATAGGTAAATGCTAGGTGAAAGTCCGATCT  0.886
16. TCTTGTATATCAACAGGAGGTTAAGAAAGATCGA  1.28
17. ACAATGAGGTTAAGATCAGGGAAACAGAATACAT  1.3
18. CGTCAAAGTTCGAGGTAACGTAACAGAAAGCAGC  1.32
19. TTATATAGGTAAAAGGTGAAAGTCGGTGTGGTAA  1.4
20. TCATATAGGTAAACAGGTGTAAGTCCGTAAGTTA  1.6
21. ATCTTTAGGTAAAGTTCAGTGAAAGATCGATAGA  1.7
22. ATCGCAAGGTCGAAGGTGAGTATACCCACCCGAA  1.8
23. ATACCAAGGTGATCGTGAGGTCGTAGATACTAAC  2.42
24. CCTAGCAGGCCAGGGTCACTCTAGCATTTCGCTT  2.45
25. CATACAGGGTCAGCTACGCCAGAGTAGGGACGGC  2.74
26. CCTGCTAGGTCAGGGTCAGCTAATCTACAGTATG  2.86
27. GGAACGAGGGCATCCGAGTTGATAGCATGGCGAT  3.18
28. GCTTACGGGTCAAAGCTTATAGCATGAATAGAAT  3.36
29. TCTCGGAGTACACGAAAGGTCAGAGCTCGACATC  3.41
30. ATACCAAGGTGATCGTGAGGTCGTTGAAACTAAC  3.53
31. CGTCCCAGGTCAATGCTAGGTCAGTGAAAGCATT  3.68
32. CGTCCAAGGTCAAGGTAAGTGAAAGAGACTCGAA  3.76
33. CCTTGTTGGTCAGGAGGTCACACACCGGATATGA  3.79
34. CGTCAAAGTTCAAGGTAACGTCACAGAAAGCAGC  3.96
35. CAAACTAGGTCTAAGGTCAAAGTCGAGCCAACCA  4.26
36. ATCTCTAGGTAACCAAGTTCAGAGAATGCCGAAC  4.26
37. AATAGTTGGTCAGCTGAGGTCACACACAATTCGG  4.69
38. CGTCCAAGGTCAAGGTCATTGAAAGAGACTCGAA  5.37
39. CAAACTAGGTCACGAAAGGTCAAAGACGAATGAC  6.91
40. CAAACTAGGTCACAGAGGTCACAGTCCGTGCGTA  7.66
